The results in this text go back to the antibiotic and cytotoxicity screens of Wong et al. (2023).

SMILES strings stand for the structures. In all, about 39,000 compounds went through this assay and about 1,500 (3.8%) were called active. Many of the other results were omitted from the sample, so actives are more common in it than they were.

This test relates to HSkMC (human skeletal muscle cells). Description: cytotoxicity call (relative viability < 0.9). The following applies: 10 µM.
Turning to `Cc1ccc(S(=O)(=O)N(C)C[C@H]2OCCCC[C@@H](C)Oc3ccc(NC(=O)CCC(F)(F)F)cc3C(=O)N([C@H](C)CO)C[C@H]2C)cc1`, the cytotoxicity call was “inactive”.

On to `C=CCOC(=O)[C@@H]1[C@H]2C(=O)O[C@H](c3ccccc3)[C@H](c3ccccc3)N2[C@H](c2ccccc2OCCO)[C@@]12C(=O)Nc1ccc(I)cc12`, for which the cytotoxicity call is “inactive”.

On to `C=CC[C@@H](CC(=O)N(CCO)Cc1ccccc1)C(=O)N[C@@H](COC(=O)[C@@H](CC=C)Cc1ccc(F)cc1)Cc1c[nH]c2ccccc12`, for which the cytotoxicity call was “active”.

As to `COc1ccc2c3c([nH]c2c1)[C@H](CO)N(C[C@]13CCN(CC1)CC1CCCC1)C(=O)Nc1cccc(c1)F`, the cytotoxicity call is “inactive”.

Consider `C[C@@H]1CN([C@@H](C)CO)S(=O)(=O)c2ccc(-c3cncnc3)cc2O[C@@H]1CN(C)C(=O)C1CCCCC1`, for which the cytotoxicity call was “inactive”.

`COc1ccc(NC(=O)Nc2ccc3c(c2)C(=O)N([C@H](C)CO)C[C@@H](C)[C@@H](CN(C)Cc2ccc(Oc4ccccc4)cc2)O3)cc1`: the cytotoxicity call is “inactive”.

As for `O=C(Nc1ccc(Cl)cc1C(=O)c1ccc(Cl)cc1)c1cc(Br)ccc1NS(=O)(=O)c1ccc(Cl)cc1`, the cytotoxicity call was “inactive”.

On to `C[C@H]1CN([C@@H](C)CO)C(=O)c2cc(NC(=O)Nc3ccc4c(c3)OCO4)ccc2O[C@@H]1CN(C)Cc1ccc(C(F)(F)F)cc1`, for which the cytotoxicity call is “inactive”.

As to `CN(C)CCCNC(=O)C[C@@H]1C=C[C@@H](NC(=O)Cc2cccnc2)[C@H](CO)O1`, the cytotoxicity call is “inactive”.

Regarding `Cc1noc(C)c1S(=O)(=O)Nc1ccc2c(c1)C(=O)N([C@H](C)CO)C[C@@H](C)[C@@H](CN(C)S(C)(=O)=O)OCCCC[C@H](C)O2`, the cytotoxicity call was “inactive”.

In the case of `CO[C@@H]1CN(C)C(=O)c2ccc(NS(=O)(=O)CC(F)(F)F)cc2OC[C@H](C)N(Cc2cccnc2)C[C@H]1C`, the cytotoxicity call is “inactive”.

Regarding `C[C@H](CO)N1C[C@H](C)[C@H](CN(C)C(=O)NC2CCCCC2)Oc2cc(-c3cccnc3)ccc2S1(=O)=O`, the cytotoxicity call is “inactive”.

Turning to `C=CCC[C@@H](Cc1ccc(F)cc1)C(=O)OC[C@H](Cc1c[nH]c2ccccc12)NC(=O)[C@@H](CC=C)CC(=O)N(CCO)Cc1ccccc1`, the cytotoxicity call was “inactive”.

Turning to `CCCNC(=O)N1C[C@@H](O)COC[C@@H]2O[C@@H](CC(=O)N3CCOCC3)CC[C@H]21`, the cytotoxicity call is “inactive”.

On to `C[C@H]1CN([C@@H](C)CO)C(=O)c2cc(NC(=O)Nc3ccc(F)cc3)ccc2O[C@H]1CN(C)Cc1ccc(C(F)(F)F)cc1`, for which the cytotoxicity call was “inactive”.

For `Nc1[nH]ncc1-c1cc(Cl)ccc1Oc1cc(F)c(S(=O)(=O)Nc2cscn2)cc1Cl`, the cytotoxicity call is “inactive”.

With `C[C@H](CO)N1C[C@H](C)[C@H](CN(C)Cc2ccc(C(F)(F)F)cc2)Oc2ccc(NC(=O)Cc3ccccc3)cc2C1=O`, the cytotoxicity call is “inactive”.

Turning to `CN1C(=O)c2cc(NC(=O)c3ccc(C(F)(F)F)cc3)ccc2OC[C@@H]2O[C@H](CC(=O)NC3Cc4ccccc4C3)CC[C@H]21`, the cytotoxicity call was “inactive”.

Turning to `NNC(=O)[C@H]1C[C@H]2C[C@@H]1C[C@@H]2C(=O)NN`, the cytotoxicity call is “inactive”.

Take `O=C(O)C[C@@H]1CC[C@H]2[C@@H](COC[C@H](O)CN2S(=O)(=O)c2ccc(F)cc2)O1`: the cytotoxicity call was “inactive”.

For the compound `Cc1ccc2oc(=O)cc(Cl)c2c1`, the cytotoxicity call is “inactive”.

Regarding `COc1ccc(S(=O)(=O)Nc2ccc3c(c2)C(=O)N([C@H](C)CO)C[C@H](C)[C@H](CN(C)Cc2ccc(Cl)c(Cl)c2)OCCCC[C@H](C)O3)cc1`, the cytotoxicity call is “active”.

For the compound `C=CCN(C(=O)[C@H]1N(CCOCCO)C(=O)[C@H]2[C@H](C(=O)O)[C@@H]3C=C[C@@]21O3)c1ccc(OC)cc1`, the cytotoxicity call was “inactive”.

`OC[C@H]1CC[C@@H]2O[C@H](CCc3ccc(C#Cc4ccccc4)cc3)[C@@H](n3cc(-c4ccccc4)nn3)C[C@@H]2O1`: the cytotoxicity call is “inactive”.

With `C[C@@H]1CN([C@H](C)CO)C(=O)c2cc(NC(=O)NC3CCCCC3)ccc2O[C@@H](C)CCCCO[C@@H]1CN(C)CC1CCCCC1`, the cytotoxicity call is “inactive”.

With `COCC(=O)N1C[C@H](C)[C@H](OC)CN(C)C(=O)c2cc(NC(=O)c3cc(C)on3)ccc2OC[C@H]1C`, the cytotoxicity call was “inactive”.

Turning to `COC1=C(OC)C(=O)C(CCCCCCCCCC[P+](c2ccccc2)(c2ccccc2)c2ccccc2)=C(C)C1=O`, the cytotoxicity call is “active”.

As to `C[C@@H]1CCCCO[C@H](CN(C)Cc2ccncc2)[C@H](C)CN([C@@H](C)CO)C(=O)c2cc(NC(=O)c3ccccc3)ccc2O1`, the cytotoxicity call was “active”.

For `COc1ccc(CN(C)C[C@H]2OCCCC[C@H](C)Oc3ccc(NC(=O)Nc4cccc5ccccc45)cc3C(=O)N([C@@H](C)CO)C[C@@H]2C)cc1`, the cytotoxicity call is “inactive”.

Consider `COc1ccc(S(=O)(=O)Nc2cccc3c2O[C@H](CN(C)S(C)(=O)=O)[C@H](C)CN([C@@H](C)CO)C3=O)cc1`, for which the cytotoxicity call was “inactive”.

On to `CNC[C@@H]1Oc2ccc(NC(=O)Cn3cnnn3)cc2CC(=O)N([C@H](C)CO)C[C@H]1C`, for which the cytotoxicity call is “inactive”.

As to `C[C@@H]1CN([C@H](C)CO)C(=O)CCCn2cc(nn2)CO[C@H]1CN(C)C(=O)Nc1ccc(C(F)(F)F)cc1`, the cytotoxicity call was “inactive”.

With `C[C@H](CO)N1C[C@H](C)[C@H](CN(C)Cc2ccc(Oc3ccccc3)cc2)Oc2ccc(NC(=O)C3CCCCC3)cc2C1=O`, the cytotoxicity call is “inactive”.

Take `Cc1noc(C)c1S(=O)(=O)N(C)C[C@H]1Oc2ccc(NC(=O)Nc3ccc4c(c3)OCO4)cc2C(=O)N([C@H](C)CO)C[C@@H]1C`: the cytotoxicity call is “inactive”.

As to `O=C(C[C@H]1C[C@H]2c3cc(NC(=O)NC4CCCC4)ccc3O[C@H]2[C@@H](CO)O1)NCc1ccc(-c2ccccc2)cc1`, the cytotoxicity call is “inactive”.

Consider `COc1ccccc1C#Cc1ccc2c(c1)O[C@H](CN(C)Cc1cncnc1)[C@H](C)CN([C@@H](C)CO)S2(=O)=O`, for which the cytotoxicity call was “inactive”.

Consider `C=CCNC(=O)[C@@H]1[C@H]2C(=O)O[C@H](c3ccccc3)[C@H](c3ccccc3)N2[C@H](c2ccccc2OCCO)[C@@]12C(=O)Nc1ccc(C#Cc3ccc(OC)cc3)cc12`, for which the cytotoxicity call is “inactive”.

Take `COCCNC(=O)C[C@@H]1CC[C@H]2[C@@H](COC[C@@H](O)CN2C(=O)Nc2ccc3c(c2)OCO3)O1`: the cytotoxicity call was “inactive”.

Regarding `COc1ccc(S(=O)(=O)Nc2ccc3c(c2)CC(=O)N([C@H](C)CO)C[C@H](C)[C@H](CN(C)Cc2ccc(Cl)c(Cl)c2)O3)cc1`, the cytotoxicity call was “active”.

For `C[C@@H]1CN([C@H](C)CO)S(=O)(=O)c2ccc(C#CCN(C)C)cc2O[C@@H]1CN(C)Cc1ccccc1F`, the cytotoxicity call was “inactive”.

With `Cc1ccc(OCc2ccc(Cl)cc2)c(C(C)(C)C)c1`, the cytotoxicity call is “inactive”.

As to `C[C@@H]1CN([C@@H](C)CO)C(=O)c2cc(NS(=O)(=O)c3ccc(F)cc3)ccc2O[C@H]1CN(C)Cc1ccc(Cl)c(Cl)c1`, the cytotoxicity call is “active”.

`COc1ccc2c3c(n(c2c1)C)[C@@H](CO)N(C[C@]13CN(C1)S(=O)(=O)c1cn(cn1)C)C(=O)Nc1ccc(cc1)F`: the cytotoxicity call is “inactive”.

For `CO[C@@H]1CN(C)C(=O)c2ccc(NS(=O)(=O)c3cn(C)cn3)cc2OC[C@H](C)N(Cc2cccc(F)c2)C[C@@H]1C`, the cytotoxicity call is “inactive”.

As to `C[C@H]1CN([C@@H](C)CO)C(=O)c2cc(Br)cnc2O[C@@H]1CN(C)Cc1cccc(C(=O)O)c1`, the cytotoxicity call was “inactive”.

For `Cc1noc(C)c1NC(=O)Nc1ccc2c(c1)C(=O)N(C)[C@H]1CC[C@H](CC(=O)Nc3ccc4c(c3)CCCC4)O[C@@H]1CO2`, the cytotoxicity call is “active”.

Consider `COc1ccc(S(=O)(=O)N(C)C[C@H]2Oc3ccc(NC(=O)Cc4ccccc4)cc3C(=O)N([C@H](C)CO)C[C@@H]2C)cc1`, for which the cytotoxicity call was “active”.

Consider `CO[C@@H](CN(C)S(=O)(=O)c1ccc(C)cc1)[C@@H](C)CN([C@@H](C)CO)S(=O)(=O)c1cccc(Cl)c1`, for which the cytotoxicity call is “inactive”.

For the compound `O=C(C[C@H]1CC[C@@H]2[C@H](COC[C@H](O)CN2C(=O)c2ccncc2)O1)NC1CCC1`, the cytotoxicity call was “inactive”.

As to `C[C@H]1CN([C@@H](C)CO)C(=O)Cc2cc(NC(=O)Cc3cn(C)c4ccccc34)ccc2O[C@H]1CN(C)Cc1ccc(C(F)(F)F)cc1`, the cytotoxicity call is “inactive”.

Turning to `C[C@H]1CCCCO[C@@H](CN(C)C(=O)Nc2ccc3c(c2)OCO3)[C@@H](C)CN([C@@H](C)CO)C(=O)c2cc(NC(=O)Cc3ccccc3)ccc2O1`, the cytotoxicity call is “inactive”.

With `C[C@H](CO)N1C[C@H](C)[C@@H](CN(C)S(=O)(=O)c2cccs2)OCCCC[C@H](C)Oc2ccc(NC(=O)Nc3ccc(C(F)(F)F)cc3)cc2C1=O`, the cytotoxicity call was “inactive”.

In the case of `C[C@H]1CCCCO[C@@H](CN(C)C(=O)Nc2ccccc2)[C@@H](C)CN([C@@H](C)CO)C(=O)c2cc(NC(=O)NC3CCCCC3)ccc2O1`, the cytotoxicity call is “inactive”.

As to `CO[C@@H]1CN(C)C(=O)c2ccc(NC(=O)CN(C)C)cc2OC[C@@H](C)N(C(=O)c2ccncc2)C[C@H]1C`, the cytotoxicity call was “inactive”.

As to `COc1ccc(C(=O)O)c(O)c1OC`, the cytotoxicity call was “inactive”.

Consider `COc1ccc(NC(=O)Nc2ccc3c(c2)C(=O)N([C@@H](C)CO)C[C@@H](C)[C@@H](CN(C)S(=O)(=O)c2cccs2)OCCCC[C@H](C)O3)cc1`, for which the cytotoxicity call is “inactive”.

For the compound `O=C(C[C@@H]1CC[C@H]2[C@@H](COC[C@H](O)CN2S(=O)(=O)c2ccccc2)O1)NCCN1CCCC1`, the cytotoxicity call is “inactive”.
